Source: PubChem BioAssay AID1159580 (chemical genetic matrix, 2015)
“And” between values parts separate entries of the source, which are not always exact repeats. Equal entries are not always repeated. The campaign covered roughly 5,500 compounds. About 2,000 (36%) were called active. Another 18% or so got no clear call; they are omitted. Rule as the data show it: active = normalized growth mostly below about 0.91 (no sharp cut-off); inconclusive = no clear call, values can overlap the other calls; inactive = mostly above about 0.92. This is one part of the list.

Assay: chemical genetic growth profiling, strain panel (AID 1159580);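 also: tested at 20 µM; growth read once vehicle control cultures reached saturation at 30 °C; 1 = growth at the plate median or of vehicle wells; lower values mean less growth of the strain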
Details: S. cerevisiae deletion strains, growth OD

Measured: normalized growth

O=C1NS(=O)(=O)c2ccccc21
inactive: locus YAL013W, strain DEP1, active compounds read low 1.01 | locus YAL021C, strain ccr4, active compounds read low 0.965 | locus YAL026C, strain drs2, active compounds read low 1.04 | locus YAL030W, strain snc1, active compounds read low 1.02 | locus YBL061C, strain skt5, active compounds read low 1.03 | locus YBR009C, strain hhf1, active compounds read low 1.03 | locus YBR021W, strain FUR4, active compounds read low 1.02 | locus YBR023C, strain chs3, active compounds read low 1.02 | locus YBR171W, strain sec66, active compounds read low 1.03 | locus YBR229C, strain ROT2, active compounds read low 1.01 | locus YBR231C, strain swc5, active compounds read low 1.02 | locus YBR279W, strain paf1, active compounds read low 1.01 | locus YCL011C, strain gbp2, active compounds read low 1.02 | locus YCL016C, strain dcc1, active compounds read low 0.988 | locus YCL029C, strain bik1, active compounds read low 0.994 | locus YCL061C, strain MRC1, active compounds read low 1.02 | locus YCL069W, strain vba3, active compounds read low 1.02 | locus YCR088W, strain abp1, active compounds read low 1.02 | locus YDL005C, strain med2, active compounds read low 1.03 | locus YDL035C, strain GPR1, active compounds read low 0.994 | locus YDL040C, strain nat1, active compounds read low 1.02 | locus YDL074C, strain BRE1, active compounds read low 1.01 | locus YDL101C, strain DUN1, active compounds read low 1.01 | locus YDL134C, strain PPH21, active compounds read low 1 | locus YDL185W, strain tfp1, active compounds read low 0.994 | locus YDL192W, strain arf1, active compounds read low 1 | locus YDR001C, strain nth1, active compounds read low 1.01 | locus YDR069C, strain doa4, active compounds read low 1.04 | locus YDR101C, strain arx1, active compounds read low 0.983 | locus YDR137W, strain rgp1, active compounds read low 1.03 | locus YDR159W, strain sac3, active compounds read low 1.11 | locus YDR162C, strain NBP2, active compounds read low 0.998 | locus YDR195W, strain ref2 0.993 | locus YDR297W, strain sur2, active compounds read low 1.02 | locus YDR318W, strain mcm21, active compounds read low 0.979 | locus YDR334W, strain swr1, active compounds read low 1.02 | locus YDR335W, strain msn5, active compounds read low 1.01 | locus YDR388W, active compounds read low 0.991 | locus YDR392W, strain spt3, active compounds read low 0.957 | locus YDR502C, strain sam2, active compounds read low 0.995 | locus YEL003W, strain gim4, active compounds read low 1.03 | locus YEL037C, strain rad23, active compounds read low 1.01 | locus YEL061C, strain CIN8 (second series), active compounds read low 1.02 | locus YEL061C, strain CIN8, active compounds read low 1.01 | locus YER015W, strain faa2, active compounds read low 1.02 | locus YER016W, strain bim1, active compounds read low 1.02 | locus YER110C, active compounds read low 0.987 | locus YER111C, strain swi4, active compounds read low 1.02 | locus YER155C, strain BEM2 (second series), active compounds read low 1.07 | locus YER155C, strain BEM2, active compounds read low 0.997 | locus YER167W, strain BCK2, active compounds read low 1 | locus YFR010W, strain ubp6, active compounds read low 1.03 | locus YGL078C, strain dbp3, active compounds read low 1 | locus YGL086W, strain mad1, active compounds read low 0.998 | locus YGL167C, strain pmr1, active compounds read low 1.02 | locus YGL173C, strain kem1, active compounds read low 1.06 | locus YGL227W, strain vid30, active compounds read low 1.02 | locus YGL240W, strain doc1, active compounds read low 1.05 | locus YGL248W, strain PDE1, active compounds read low 1.03 | locus YGL253W, strain hxk2, active compounds read low 1.05 | locus YGR078C, strain PAC10, active compounds read low 1.05 | locus YGR135W, strain pre9, active compounds read low 0.984 | locus YGR252W, strain gcn5, active compounds read low 0.976 | locus YHR013C, strain ard1, active compounds read low 1.02 | locus YHR027C, strain rpn1, active compounds read low 1.05 | locus YHR030C, strain SLT2, active compounds read low 1 and 0.989 | locus YHR079C, strain IRE1 (second series), active compounds read low 0.984 | locus YHR079C, strain IRE1, active compounds read low 0.984 | locus YHR094C, strain hxt1, active compounds read low 0.988 | locus YHR129C, strain ARP1, active compounds read low 1.02 | locus YHR142W, strain chs7, active compounds read low 1.03 | locus YHR200W, strain rpn10, active compounds read low 0.991 | locus YIL066C, strain RNR3, active compounds read low 1.02 | locus YIL073C, strain SPO22, active compounds read low 0.958 | locus YIL125W, strain kgd1, active compounds read low 0.989 | locus YIR030C, strain dcg1, active compounds read low 0.998 | locus YJL092W, strain hpr5, active compounds read low 1.02 | locus YJL095W, strain BCK1 (second series), active compounds read low 1.02 | locus YJL095W, strain BCK1, active compounds read low 1.04 and 0.999 | locus YJL115W, strain asf1, active compounds read low 1.02 | locus YJL129C, strain trk1, active compounds read low 1.04 | locus YJL134W, strain LCB3, active compounds read low 0.999 | locus YJL154C, strain vps35, active compounds read low 1.02 | locus YJL164C, strain tpk1, active compounds read low 0.993 | locus YJL166W, strain qcr8, active compounds read low 1.04 | locus YJL168C, strain set2, active compounds read low 0.984 | locus YJL187C, strain SWE1 (second series), active compounds read low 1.03 | locus YJR043C, strain POL32, active compounds read low 0.977
